Measured values: PubChem BioAssay (Tox21)
Inconclusive results are not listed. Unmarked numbers belong to inactive results. Active and inactive are the calls of the source. The call rests on the fitted dose curve; in most records, active means well fitted cell-killing curve with a large enough effect in the repeat runs; inconclusive means weak or mixed curves, or effect the other way; inactive means flat fitted curve, though single readings scatter.

Experiment: cAMP Responsive Elements (CRE) small molecule agonists, cell-based qHTS assay: qHTS cell viability counter screen (AID 2060914); further: nearly all actives have a fitted effect of over 50% in size
Details: CRE-bla HEK293T viability, CellTiter-Glo luminescence, 5 h; series mostly up to 92.4 µM; activity change, negative = cytotoxicity: at the top concentration
Source text: National Center for Advancing Translational Sciences [NCATS]
Division of Preclinical Innovation [DPI]
U.S. Environmental Protection Agency [EPA]
National Institutes of Environmental Health Sciences [NIEHS]
National Toxicology Program [NTP]
U.S. Food and Drug Administration [FDA]
CREB (cyclic-AMP Responsive Element Binding Protein) is a cellular transcription factor. It binds to certain DNA sequences called cAMP Responsive Elements (CRE) and regulates the transcription of the genes. […] This cell line can be used to find agonists/antagonists of the cyclic AMP signaling pathway. The activation of the report gene under culture conditions can be detected by fluorescence intensity. This cell line has been used to screen the Tox21 10K compound library to identify agonists that induce oxidative stress. The cytotoxicity of the Tox21 compound library against the CRE-bla cell line was tested in parallel by measuring the cell viability using CellTiter-Glo assay (Promega, Madison, WI) in the same wells.
Tox21 Assay Protocol Summary:
CRE-bla Hek 293T cells were suspended in assay medium (DMEM containing 10% dialyzed FBS, 0.1 mM NEAA, 1 mM sodium pyruvate and 25 mM HEPES) and dispensed at 2,000 cells/5 uL /well into 1536-well black wall/clear bottom plates using a Multidrop Combi (ThermoFisher Scientific, Waltham, MA) dispenser. After the assay plates were incubated at 37 C/5% CO2 for 18 hrs, 23 nL of compounds dissolved in DMSO, positive controls or DMSO only was transferred to the assay plate by a pintool workstation (Kalypsys, San Diego, CA). After the plates were incubated at 37 C/5% CO2 for 3 hrs, 1 uL of LiveBLAzer B/G FRET substrate (Invitrogen, Carlsbad, CA) was added to each well using Bioraptr Flying Reagent Dispenser (FRD, Aurora Discovery, San Diego, CA). The plates were incubated at room temperature for 2 h, then fluorescence intensities were measured using an Envision plate reader (PerkinElmer, Shelton, CT) at Excitation 405nm, Emission 460nm and 530nm. The % activity was determined from the ratio of 460nm/530nm. For cell viability readout that measures cytotoxicity, 4 uL /well of CellTiter-Glo reagent was added into the assay plates using Bioraptr FRD. After 30 min incubation at room temperature, the luminescence intensity in the assay plates was measured using a ViewLux (PerkinElmer, Shelton, CT) plate reader.
On the % scale 0 is the no-effect control and ±100 the full control effect.

With `COc1ccc(COC(C)=O)cc1` as the molecule, how does the “activity change, negative = cytotoxicity” value read?
The value was -2.16%.

For `Oc1cccc2cc3cccc(O)c3c(O)c12`, which “activity change, negative = cytotoxicity” value is on record?
Its value is 1.35%.

With `Cc1cc2cc3c(C)cc(=O)oc3c(C)c2o1` as the molecule, how does the “activity change, negative = cytotoxicity” value read?
Its value is 0.684% [at 42.5 µM].

With `CCOC(OCC)C(=O)c1ccccc1` as the molecule, how does the “activity change, negative = cytotoxicity” value read?
The value was -1.36%.

For `C=CCc1ccc(OC)c(OC)c1`, which Potency is on record?
The Potency was “inactive”.

With `Nc1nc(-c2ccccc2)cs1` as the molecule, how does the “activity change, negative = cytotoxicity” value read?
The value was -5.79%.

For `CCCCN1C(=O)[C@@H]([C@H](O)C2CCCCC2)NC(=O)C12CCN(Cc1ccc(Oc3ccc(C(=O)O)cc3)cc1)CC2`, which “activity change, negative = cytotoxicity” value is on record?
Its value is 23.6%.

For `CCOCCO`, which Potency is on record?
Its Potency is “inactive”.

Which Potency does the source give for `CC1(C)CC(N=C=O)CC(C)(CN=C=O)C1` (stereo not given) here?
The Potency was “inactive”.

Which Potency does the source give for `CCCCCC=O` here?
Its Potency is “inactive”.

For `Clc1cc(Cl)c(Cl)cc1Cl`, which Potency is on record?
Its Potency is “inactive”.

For `CC(C)(C)c1n[nH]c(=S)n(N)c1=O`, which “activity change, negative = cytotoxicity” value is on record?
Its value is -2.22%.

With `O=C(OCC1CO1)C1CCCCC1C(=O)OCC1CO1` (stereo not given) as the molecule, how does the “activity change, negative = cytotoxicity” value read?
The value was 15.7%.

Which “activity change, negative = cytotoxicity” value does the source give for `CC(C)(C)c1nnc(NS(=O)(=O)c2ccccc2)s1` here?
The value was -3.63% [at 42.5 µM].

With `COc1ccccc1C=O` as the molecule, how does the “activity change, negative = cytotoxicity” value read?
The value was 0.373%.

With `CCCCCCCCCCCCCCCC(=O)OC(C)C` as the molecule, how does the Potency read?
The Potency was “inactive”.

With `COc1ccc([N+](=O)[O-])cc1N` as the molecule, how does the Potency read?
The Potency was “inactive”.

Which Potency does the source give for `O=c1cc[nH]c(=O)[nH]1` here?
Its Potency is “inactive”.

With `CCC1CO1` (stereo not given) as the molecule, how does the “activity change, negative = cytotoxicity” value read?
The value was 5.06%.

For `COc1cccc2sc(N)nc12`, which “activity change, negative = cytotoxicity” value is on record?
The value was -1.45%.

For `CCCCCCCCCCC1CO1` (stereo not given), which “activity change, negative = cytotoxicity” value is on record?
The value was 4.56%.

With `CN(C)CCOCCN(C)CCO` as the molecule, how does the “activity change, negative = cytotoxicity” value read?
Its value is 5.44%.

For `CC(=O)Nc1cccc(C)c1`, which “activity change, negative = cytotoxicity” value is on record?
Its value is -9.95%.

For `CCOc1ccc2c(c1)C(C)=CC(C)(C)N2`, which Potency is on record?
The Potency was “inactive”.

For `C=C1C[C@@]23CC[C@H]4[C@@](C)(CCC[C@@]4(C)C(=O)O[C@@H]4O[C@H](CO)[C@@H](O)[C@H](O)[C@H]4O)[C@@H]2CC[C@]1(O[C@@H]1O[C@H](CO)[C@@H](O)[C@H](O[C@@H]2O[C@H](CO)[C@@H](O)[C@H](O)[C@H]2O)[C@H]1O[C@@H]1O[C@H](CO)[C@@H](O)[C@H](O)[C@H]1O)C3`, which “activity change, negative = cytotoxicity” value is on record?
Its value is 9.12%.

For `CC1CCCO1` (stereo not given), which “activity change, negative = cytotoxicity” value is on record?
Its value is 4.2%.

For `O=S(=O)(c1cccc2cnccc12)N1CCCNCC1`, which “activity change, negative = cytotoxicity” value is on record?
Its value is 4.04% [at 42.5 µM].

For `Cc1ccnc(NS(=O)(=O)c2ccc(N)cc2)n1`, which “activity change, negative = cytotoxicity” value is on record?
Its value is 7% [at 42.5 µM].

With `O=C(/C=C/c1ccc([N+](=O)[O-])cc1)c1ccccc1` as the molecule, how does the “activity change, negative = cytotoxicity” value read?
The value was 3.92%.

With `CC(CN(C)C)CN1c2ccccc2CCc2ccccc21` (stereo not given) as the molecule, how does the “activity change, negative = cytotoxicity” value read?
The value was 5.63% [at 42.5 µM].

With `Cc1cccc(C)c1OCC(=O)N[C@@H](Cc1ccccc1)[C@@H](O)C[C@H](Cc1ccccc1)NC(=O)[C@H](C(C)C)N1CCCNC1=O` as the molecule, how does the “activity change, negative = cytotoxicity” value read?
The value was 2.43% [at 42.5 µM].

For `CCC(CC)CO`, which “activity change, negative = cytotoxicity” value is on record?
The value was 9.45%.

Which “activity change, negative = cytotoxicity” value does the source give for `CCNCCO` here?
Its value is -1.31%.

With `Fc1c(F)c(F)c(Br)c(F)c1F` as the molecule, how does the “activity change, negative = cytotoxicity” value read?
Its value is 7.59%.

Which activity change, negative = cytotoxicity does the source give for `N[C@@H](CSCCCO)C(=O)O` here?
Its activity change, negative = cytotoxicity is -12.4% [at 18.9 µM].

Which Potency does the source give for `C=C(C)C(=O)OCCC[Si](OC)(OC)OC` here?
The Potency was “inactive”.

Which “activity change, negative = cytotoxicity” value does the source give for `CCC(C)(C)C` here?
Its value is -10.2%.

Which “activity change, negative = cytotoxicity” value does the source give for `OCCOc1cccc(OCCO)c1` here?
Its value is 0.627%.

For `c1ccc(CCNc2nc(-c3ccccc3)cs2)cc1`, which “activity change, negative = cytotoxicity” value is on record?
Its value is -10.2% [at 42.5 µM].

Which “activity change, negative = cytotoxicity” value does the source give for `CC(=O)c1ccc(C(C)=O)cc1` here?
Its value is -1.3%.
